Data from the supplement of paper PMC12808144.
Unmarked numbers belong to inactive results.

How the values were obtained:
[1] = test system: Mel-DCC-11-R; test: cell viability relative to DMSO control (fraction of DMSO control); higher = less cytotoxic, active = 0.8 or less; details: 1 µM, 120 h
How it was run: (§1)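 For 120 h, duplicate wells of 384-well plates held 1 µM of each of 315 approved anti-cancer drugs (TargetMol), spotted acoustically before cells were added in 40 µl per well. Immortalized NHEM-hTERT melanocytes were seeded at 2500/well, and patient-derived Mel-DCC-11 plus its resistant subline Mel-DCC-11-R at 1500/well. The subline was run both without and with 8 µM of its selecting drug, and ATPlite 1step luminescence was read. Viability was normalised to vehicle-treated wells and averaged over the two replicates.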

[2] = test system: Mel-DCC-11; test: cell viability relative to DMSO control (fraction of DMSO control); higher = less cytotoxic, active = 0.5 or less; details: 1 µM; 120 h
How it was run: as §1

[3] = test system: NHEM-hTERT; test: as above; details: 1 µM; 120 h
How it was run: as §1

| SMILES | cell viability ([1]; vemurafenib co-treatment 0 µM) | cell viability ([1]; vemurafenib co-treatment 8 µM) | cell viability [2] | cell viability [3] |
| --- | --- | --- | --- | --- |
| C[C@@H](CN1CC(=O)NC(=O)C1)N1CC(=O)NC(=O)C1.Cl [Dexrazoxane HCl] | 1.09 | 1.13 |  |  |
| O=C(/C=C/c1ccc(O)cc1)c1ccc(O)cc1O [Isoliquiritigenin] | 0.834 | 1.02 | 1.03 | 0.982 |
| CC(=O)O[C@@]12CO[C@@H]1C[C@H](O)[C@@]1(C)C(=O)[C@H](O)C3=C(C)[C@@H](OC(=O)[C@H](O)[C@@H](NC(=O)OC(C)(C)C)c4ccccc4)C[C@@](O)([C@@H](OC(=O)c4ccccc4)[C@H]21)C3(C)C [Docetaxel] | 1.07 | 0.609 (active) | 0.61 | 0.707 |
| CNCc1ccc(-c2[nH]c3cc(F)cc4c3c2CCNC4=O)cc1.O=P(O)(O)O [Rucaparib Phosphate] | 0.916 | 1.11 | 1.1 | 0.996 |
| CC(=O)Nc1cccc(-n2c(=O)n(C3CC3)c(=O)c3c(Nc4ccc(I)cc4F)n(C)c(=O)c(C)c32)c1 [Trametinib] | 0.206 (active) | 0.165 (active) | 0.0655 (active) | 0.453 (active) |
| CC1CCC(C(C)C)C(O)C1 (racemic) [DL-Menthol] | 1.07 | 1.08 | 1.2 | 0.973 |
| NC(=O)c1cccc2cn(-c3ccc([C@@H]4CCCNC4)cc3)nc12 [Niraparib] | 1.06 | 1.08 | 1.01 | 0.932 |
| Nc1cccc2c1CN(C1CCC(=O)NC1=O)C2=O (stereo not given) [Lenalidomide] | 0.713 (active) | 1.01 | 0.996 | 0.996 |
| Nc1ccn([C@@H]2O[C@H](CO)[C@@H](O)[C@@H]2O)c(=O)n1 [Cytarabine] | 0.654 (active) | 0.936 | 0.87 | 0.886 |
| NC(=O)NO [Hydroxyurea] | 1.09 | 0.655 (active) | 0.899 | 1.1 |
| CS(=O)(=O)CCNCc1ccc(-c2ccc3ncnc(Nc4ccc(OCc5cccc(F)c5)c(Cl)c4)c3c2)o1 [Lapatinib] | 1.12 | 0.841 | 1.22 | 0.822 |
| O=c1[nH]cc(F)c(=O)[nH]1 [Fluorouracil] | 1.14 | 1.06 | 1.46 | 1.01 |
| CNC(=O)c1cc(Oc2ccc(NC(=O)Nc3ccc(Cl)c(C(F)(F)F)c3)cc2)ccn1 [Sorafenib] | 0.898 | 1.2 | 1.46 | 1.02 |
| CC(=O)O[C@]1(C(C)=O)CC[C@H]2[C@@H]3C=C(C)C4=CC(=O)CC[C@]4(C)[C@H]3CC[C@@]21C [Megestrol acetate] | 1.13 | 1 | 1.35 | 1.04 |
| CO[C@H]1C(=O)[C@]2(C)[C@@H](OC)C[C@H]3OC[C@@]3(OC(C)=O)[C@H]2[C@H](OC(=O)c2ccccc2)[C@]2(O)C[C@H](OC(=O)[C@H](O)[C@@H](NC(=O)OC(C)(C)C)c3ccccc3)C(C)=C1C2(C)C [Cabazitaxel] | 1.04 | 0.565 (active) | 0.81 | 0.692 |
| Cc1cc(Nc2cc(N3CCN(C)CC3)nc(Sc3ccc(NC(=O)C4CC4)cc3)n2)n[nH]1 [Tozasertib] | 1.14 | 0.752 (active) | 1.56 | 0.841 |
| Nc1[nH]c(=O)ncc1F [Fluorocytosine] | 0.936 | 1.08 | 1.16 | 1.04 |
| Cc1ccc(Nc2nccc(N(C)c3ccc4c(C)n(C)nc4c3)n2)cc1S(N)(=O)=O [Pazopanib] | 1.07 | 1.13 | 1.68 | 0.893 |
| O=c1ccn([C@@H]2O[C@H](CO)[C@@H](O)[C@H]2O)c(=O)[nH]1 [Uridine] | 0.931 | 1.09 | 1.11 | 1.05 |

| SMILES | cell viability ([1]; vemurafenib co-treatment 0 µM) | cell viability ([1]; vemurafenib co-treatment 8 µM) | cell viability [2] | cell viability [3] |
| --- | --- | --- | --- | --- |
| N#Cc1ccnc(N2C(=O)CC[C@H]2C(=O)N(c2cncc(F)c2)[C@H](C(=O)NC2CC(F)(F)C2)c2ccccc2Cl)c1 [Ivosidenib] | 1.25 | 1.06 | 1.32 | 1.27 |
| COc1cc2nccc(Oc3ccc(NC(=O)C4(C(=O)Nc5ccc(F)cc5)CC4)cc3)c2cc1OC.O=C(O)C[C@H](O)C(=O)O | 1.05 | 0.365 (active) | 0.93 | 0.932 |
| COc1cc2nccc(Oc3ccc(NC(=O)C4(C(=O)Nc5ccc(F)cc5)CC4)cc3)c2cc1OC [Cabozantinib] | 1.1 | 0.427 (active) | 0.999 | 0.739 |
| Cc1cn(-c2cc(NC(=O)c3ccc(C)c(Nc4nccc(-c5cnccn5)n4)c3)cc(C(F)(F)F)c2)cn1 [Radotinib] | 1.19 | 1.27 | 0.995 | 1.09 |
| COc1cccc2c1C(=O)c1c(O)c3c(c(O)c1C2=O)C[C@@](O)(C(=O)CO)C[C@@H]3O[C@H]1C[C@H](N)[C@H](O)[C@H](C)O1.Cl [Doxorubicin hydrochloride] | 0.166 (active) | 0.171 (active) | 0.133 (active) | 0.454 (active) |
| C1=C/COCc2cc(ccc2OCCN2CCCC2)Nc2nccc(n2)-c2cccc(c2)COC/1 [Pacritinib] | 1.46 | 1.06 | 1.2 | 1.04 |
| CC(=O)O.CC(C)C[C@H](NC(=O)[C@@H](COC(C)(C)C)NC(=O)[C@H](Cc1ccc(O)cc1)NC(=O)[C@H](CO)NC(=O)[C@H](Cc1c[nH]c2ccccc12)NC(=O)[C@H](Cc1cnc[nH]1)NC(=O)[C@@H]1CCC(=O)N1)C(=O)N[C@@H](CCCN=C(N)N)C(=O)N1CCC[C@H]1C(=O)NNC(N)=O [Goserelin acetate] | 0.927 | 1.13 | 1.22 | 1.07 |
| CC1(C)NC(=O)N(c2ccc([N+](=O)[O-])c(C(F)(F)F)c2)C1=O [Nilutamide] | 1.03 | 0.997 | 1.09 | 1.19 |
| CC[C@]1(O)C[C@@H]2C[N@@](CCc3c([nH]c4ccccc34)[C@@](C(=O)OC)(c3cc4c(cc3OC)N(C)[C@H]3[C@@](O)(C(=O)OC)[C@H](OC(C)=O)[C@]5(CC)C=CCN6CC[C@]43[C@@H]65)C2)C1.O=S(=O)(O)O [Vinblastine sulfate] | 0.488 (active) | 0.252 (active) | 0.428 (active) | 0.567 |
| CC(/C=C/C=C(\C)C(=O)O[C@@H]1O[C@H](CO[C@@H]2O[C@H](CO)[C@@H](O)[C@H](O)[C@H]2O)[C@@H](O)[C@H](O)[C@H]1O)=C\C=C\C=C(C)\C=C\C=C(/C)C(=O)O[C@@H]1O[C@H](CO[C@@H]2O[C@H](CO)[C@@H](O)[C@H](O)[C@H]2O)[C@@H](O)[C@H](O)[C@H]1O [Crocin] | 0.985 | 1.03 | 1.28 | 1.12 |
| CN(C)c1nc(N(C)C)nc(N(C)C)n1 [Altretamine] | 0.973 | 0.92 | 0.88 | 0.945 |
| CN(C)C(=N)N=C(N)N.Cl [Metformin hydrochloride] | 0.843 | 1.08 | 1.03 | 1.07 |
| S=c1nc[nH]c2nc[nH]c12 [Mercaptopurine] | 0.876 | 0.993 | 0.611 | 1.07 |
| COc1cc(C[C@H]2C(=O)OC[C@@H]2Cc2ccc(OC)c(OC)c2)ccc1O [Arctigenin] | 1.01 | 0.855 | 3.4 | 1.21 |
| C[C@]12CC[C@H](O)CC1=CC[C@@H]1[C@@H]2CC[C@]2(C)C(c3cccnc3)=CC[C@@H]12 [Abiraterone] | 1.07 | 1.16 | 1.28 | 0.938 |
| COc1ccc2c(c1OC)C(=O)O[C@@H]2[C@H]1c2c(cc3c(c2OC)OCO3)CC[NH+]1C.[Cl-] [Noscapine hydrochloride] | 1.04 | 1.13 | 1.12 | 1.13 |
| OC[C@H]1O[C@@H](n2cnc3c2NC=NC[C@H]3O)C[C@@H]1O [Pentostatin] | 0.905 | 1.2 | 1.12 | 1.1 |
| CCCC(=O)O[C@]1(C(=O)CO)CC[C@H]2[C@@H]3CCC4=CC(=O)CC[C@]4(C)[C@H]3[C@@H](O)C[C@@]21C [Hydrocortisone butyrate] | 1.21 | 1.14 | 1.4 | 0.973 |
| CO[C@H]1C=CO[C@@]2(C)Oc3c(C)c(O)c4c(O)c(c(/C=N/N5CCN(C)CC5)c(O)c4c3C2=O)NC(=O)/C(C)=C\C=C/[C@H](C)[C@H](O)[C@@H](C)[C@@H](O)[C@@H](C)[C@H](OC(C)=O)[C@@H]1C [Rifampicin] | 0.882 | 0.848 | 0.597 | 1.03 |
